# ± gives the standard deviation of the averaged measurements.
# How the values were obtained:
# Settings in all cases: concentration: 10 µM; 24 h
# HCC1569 [1] = assay: H1.0 immunofluorescence intensity relative to DMSO (% of DMSO); higher = stronger H1.0 induction
# How it was run: (§1)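 Using 384-well plates with 800 cells per well in RPMI plus 10% FBS, HCC1569 and TDF cells were exposed to compounds at 10 µM, in triplicate, for 24 h at 37 °C. Imaging of six fields per well at ×10 followed H1.0 and DAPI staining. The reported quantity, H1.0 nuclear intensity or cell number, is a median of replicates given as percent of the plate control, and HCC1569 values were smoothed for positional effects.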
# TDF [2] = assay: as above
# How it was run: as §1
# HCC1569 [3] = assay: cell number relative to DMSO (% of DMSO); higher = more cells (less growth inhibition / toxicity)
# How it was run: as §1
# TDF [4] = assay: as above
# How it was run: as §1
# TDF [5] = assay: H1.0 immunofluorescence intensity relative to DMSO (% of DMSO); higher = stronger H1.0 induction, active = 120 or more
# How it was run: as §1
# HCC1569 [6] = assay: H1.0 immunofluorescence intensity relative to DMSO (% of DMSO); higher = stronger H1.0 induction, active = 140 or more
# How it was run: as §1
# 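Throughout, for H1.0 immunofluorescence intensity relative to DMSO: TDF is a line of transformed human dermal fibroblasts of mesenchymal origin.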
# 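Throughout, for cell number relative to DMSO: TDF denotes transformed human dermal fibroblasts of mesenchymal origin.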
Compound,H1.0 immunofluorescence intensity (HCC1569 [1]),H1.0 immunofluorescence intensity (TDF [2]),cell number (HCC1569 [3]),cell number (TDF [4]),H1.0 immunofluorescence intensity (TDF [5]),H1.0 immunofluorescence intensity (HCC1569 [6])
CC(=O)N[C@@H](CS)C(N)=O,103 (inactive),96.2 (inactive),–,–,–,–
NS(=O)(=O)c1cc2c(cc1Cl)NC=NS2(=O)=O [Chlorothiazide],–,–,105,105,95.5 (inactive),94 (inactive)
O=C(O)c1cc(=O)c2ccc(Cl)cc2[nH]1 [7-Chlorokynurenic acid],–,–,96.9,105,92 (inactive),91 (inactive)
COc1cc2nccc(Oc3ccc(NC(=O)NC4CC4)c(Cl)c3)c2cc1C(N)=O,–,–,83.8,94.9,89.2 (inactive),122 (inactive)
CC(C)C(=O)c1c(C(C)C)nn2ccccc12 [Ibudilast],–,–,101 ± 4.1,97.7 ± 1.3,93.1 (inactive),94.5 (inactive)
NCC(O)(CS(=O)(=O)O)c1ccc(Cl)cc1 (configuration not stated) [2-Hydroxysaclofen],–,–,101,94.6,97.7 (inactive),93.4 (inactive)
COc1cc(Br)c(CC2c3cc(OC)c(OC)cc3CCN2C)cc1OC (racemic),–,–,99.7,98.5,97.8 (inactive),97.6 (inactive)
Oc1cc2c(c(Cl)c1O)CCNCC2c1ccccc1 (configuration not stated),–,–,99.5,87.8,85.5 (inactive),105 (inactive)
CN(C)CCCCSC(=N)N.Cl.Cl,–,–,99.3,106,93.8 (inactive),102 (inactive)
Nc1ncnc2n[nH]c(Nc3ccc(F)cc3)c12 [MNK1 Inhibitor],–,–,91.2,110,88.8 (inactive),140 (inactive)
CC(=O)OCC1=C(C(=O)[O-])N2C(=O)C(NC(=O)CSc3ccncc3)C2SC1.[Na+] (configuration not stated) [Cephapirin sodium],–,–,101,103,93.8 (inactive),84.4 (inactive)
CC(=O)c1ccc(N2CCOCC2)cc1O [DNA-PK Inhibitor III],–,–,99.1,93.9,93.9 (inactive),118 (inactive)
O=c1[nH]c(=O)n(C2CC(O)C(CO)O2)cc1F (configuration not stated) [Floxuridine],–,–,81.3,61.1,112 (inactive),119 (inactive)
CCCCN1CCC(COC(=O)c2cc(Cl)c(N)c3c2OCCO3)CC1.Cl,–,–,102,108,97.7 (inactive),104 (inactive)
CCC1C(=O)OCC1Cc1cncn1C.O=[N+]([O-])O (configuration not stated) [Pilocarpine nitrate],–,–,98,86.9,98.7 (inactive),107 (inactive)
CC(C)c1cc(C(C)C)c(CC(=O)NS(=O)(=O)Oc2c(C(C)C)cccc2C(C)C)c(C(C)C)c1,–,–,94.4,103,89.8 (inactive),110 (inactive)
O=c1ccc2ccc(O)c(O)c2o1 [Daphnetin],–,–,106,87.6,100 (inactive),95.2 (inactive)
Cc1cc(I)ccc1Nc1c(C(=O)NOCC2CC2)cc(F)c(F)c1F,–,–,97.2,95.6,91.1 (inactive),116 (inactive)
O=C1NCCc2[nH]c(-c3ccncc3)cc21 [Cdc7/Cdk9 Inhibitor],–,–,58.9,35.3,111 (inactive),115 (inactive)
NCC(O)c1ccc(O)c(O)c1.O=C(O)C(O)C(O)C(=O)O (stereo not drawn) [Norepinephrine-(+)-tartrate L (-)],–,–,100,99.2,91.4 (inactive),105 (inactive)
CCCCCCCCCCCCCCCCCCCCCC(=O)O [Docosanoic acid],–,–,101,104,101 (inactive),101 (inactive)
CCCCNc1c(C(=O)OCC)c(C)nc2c1cnn2CC [Tracazolate],–,–,105,108,92.8 (inactive),107 (inactive)
"NC(=O)c1ccc(-c2nc(-c3ccc4c(c3)OCCO4)c(-c3ccccn3)[nH]2)cc1 [Casein Kinase I Inhibitor, D4476]",–,–,92.2,97,95.4 (inactive),127 (inactive)
CC(=O)CC/C=C(\C)CC/C=C(\C)CC/C=C(\C)CCC=C(C)C,–,–,100,96.2,104 (inactive),105 (inactive)
Cc1ccc(=O)n(-c2ccccc2)c1 [Pirfenidone],–,–,102,103,90.3 (inactive),92.5 (inactive)
CC(C)C(CO)Nc1nc(Nc2ccc(C(=O)O)c(Cl)c2)c2ncn(C(C)C)c2n1 (configuration not stated) [Purvalanol B],–,–,101,110,93.1 (inactive),98.7 (inactive)

# From the supplement of paper PMC7156485
